# Laboratory results as given in PubChem BioAssay (NCATS).
# A number with no mark means an inactive call. Records with an inconclusive call do not appear. Entries that show only a call come without a potency. Activity calls are given as the source filed them. Unless noted, calls come from the whole dose curve; as a rule, active = well fitted curve in the direction sought with a large enough effect; inconclusive = small, poorly fitted or top-dose-only effect, or another doubt; inactive = no such curve, though single readings can be large; an effect the other way counts as inactive or inconclusive.
# Tests used:
# [1] = qHTS of Trypanosoma Brucei Inhibitors: LOPAC Validation (AID 624147); note: potency is the fitted concentration of half-maximal effect
# In short: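 Quantitative HTS: titrated library compounds versus trypanosomal pyruvate kinase in TEA buffer (pH 7.2) containing KCl, MgCl2, BSA and Tween-20. Reactions were initiated with ADP, 130 uM final. Kinase-Glo Plus luminescence was read after 45 min at RT.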
# [2] = biological target: Glucagon-like peptide 1 receptor (Homo sapiens) (UniProt P43220); assay: qHTS of GLP-1 Receptor Agonists: LOPAC Validation (AID 624148);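 note: higher luminescence signal means agonism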
# Chain of Glucagon-like peptide 1 receptor (Homo sapiens) (P43220 whole entry, looked up): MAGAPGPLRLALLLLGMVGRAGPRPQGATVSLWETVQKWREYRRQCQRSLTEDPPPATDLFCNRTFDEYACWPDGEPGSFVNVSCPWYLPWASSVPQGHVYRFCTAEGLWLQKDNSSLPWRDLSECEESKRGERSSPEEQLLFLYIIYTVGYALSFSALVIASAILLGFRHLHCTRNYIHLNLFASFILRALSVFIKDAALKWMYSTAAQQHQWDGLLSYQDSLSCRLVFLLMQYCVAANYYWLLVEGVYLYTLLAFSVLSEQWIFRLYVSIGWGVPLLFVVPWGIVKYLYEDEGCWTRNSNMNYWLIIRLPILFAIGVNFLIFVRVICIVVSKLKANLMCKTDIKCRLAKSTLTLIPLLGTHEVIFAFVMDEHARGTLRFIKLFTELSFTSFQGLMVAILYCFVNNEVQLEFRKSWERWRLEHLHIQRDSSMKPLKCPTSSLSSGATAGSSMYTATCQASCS
# In short: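 HEK293 cells stably co-expressing a cAMP-responsive luciferase reporter and a hypersensitive GLP-1R were plated 12 h at 37 °C and exposed to compounds for 4-6 hr at 37 °C, 5% CO2. Luminescence was read 12 min after adding detection reagent.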
# [3] = qHTS of Nrf2 Activators: LOPAC Validation (AID 624149)
# In short: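 AREc32_Fluc cells, 1000/well, OPTI-MEM + 5% FBS, o/n 37 deg C 5% CO2; compound pin-transfer, 24 hr 37 deg C; Steady-Glo 30 min RT, luminescence read.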
# [4] = HTS Assay for Allosteric Antagonists of the Human D2 Dopamine Receptor: Hit Validation in HTRF (AID 624455); note: potency is the fitted concentration of half-maximal effect
# In short: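 HTRF read-out; cells stably expressing D1 receptor; hits scored for inhibition of D1-mediated response. Primary screen: calcium flux, force-coupled inducible Hek293 Trex D2 line, antagonism vs EC80 dopamine.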
# [5] = biological target: Glutaminase kidney isoform, mitochondrial (Homo sapiens) (UniProt O94925); assay: qHTS for Inhibitors of Glutaminase (GLS): LOPAC Validation (AID 624146); note: nearly all actives have a fitted effect of over 60% in size; note: potency is the fitted concentration of half-maximal effect
# Chain of Glutaminase kidney isoform, mitochondrial (Homo sapiens) (O94925 whole entry, looked up, canonical isoform): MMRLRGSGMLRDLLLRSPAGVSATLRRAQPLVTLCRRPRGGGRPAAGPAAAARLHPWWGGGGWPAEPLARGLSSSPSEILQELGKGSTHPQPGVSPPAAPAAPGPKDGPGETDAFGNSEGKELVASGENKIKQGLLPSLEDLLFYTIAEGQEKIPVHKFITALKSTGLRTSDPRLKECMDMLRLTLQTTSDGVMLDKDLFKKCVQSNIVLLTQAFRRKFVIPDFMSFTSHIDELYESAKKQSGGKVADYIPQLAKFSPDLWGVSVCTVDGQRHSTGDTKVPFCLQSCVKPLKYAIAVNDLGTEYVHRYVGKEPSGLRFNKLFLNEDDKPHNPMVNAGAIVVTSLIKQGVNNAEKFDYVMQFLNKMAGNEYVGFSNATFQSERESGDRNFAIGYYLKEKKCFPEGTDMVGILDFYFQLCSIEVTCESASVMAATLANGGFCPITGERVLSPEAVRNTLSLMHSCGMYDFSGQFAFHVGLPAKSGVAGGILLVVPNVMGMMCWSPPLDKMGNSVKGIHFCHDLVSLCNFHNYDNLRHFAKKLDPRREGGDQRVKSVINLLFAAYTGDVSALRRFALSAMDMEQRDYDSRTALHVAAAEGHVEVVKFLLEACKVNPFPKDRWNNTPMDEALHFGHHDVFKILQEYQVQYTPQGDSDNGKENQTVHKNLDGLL
# In short: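 Enzyme dispensed in phosphate buffer (45 mM, pH 8.2, 0.02% Tween-20), compounds pinned in, then 1 mM L-glutamine solution and the glutamate oxidase–HRP–Amplex Red mix added; fluorescence read immediately and again after 30 min at room temperature.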
# [6] = biological target: Peroxisome proliferator-activated receptor alpha (Homo sapiens) (UniProt Q07869); assay: qHTS assay for small molecule agonists of the peroxisome proliferator-activated receptor alpha (PPARalpha) signaling pathway (AID 651778); settings: PathHunter PPARalpha complementation, chemiluminescence, 6 h; max response: hits give high values
# Chain of Peroxisome proliferator-activated receptor alpha (Homo sapiens) (Q07869 whole entry, looked up): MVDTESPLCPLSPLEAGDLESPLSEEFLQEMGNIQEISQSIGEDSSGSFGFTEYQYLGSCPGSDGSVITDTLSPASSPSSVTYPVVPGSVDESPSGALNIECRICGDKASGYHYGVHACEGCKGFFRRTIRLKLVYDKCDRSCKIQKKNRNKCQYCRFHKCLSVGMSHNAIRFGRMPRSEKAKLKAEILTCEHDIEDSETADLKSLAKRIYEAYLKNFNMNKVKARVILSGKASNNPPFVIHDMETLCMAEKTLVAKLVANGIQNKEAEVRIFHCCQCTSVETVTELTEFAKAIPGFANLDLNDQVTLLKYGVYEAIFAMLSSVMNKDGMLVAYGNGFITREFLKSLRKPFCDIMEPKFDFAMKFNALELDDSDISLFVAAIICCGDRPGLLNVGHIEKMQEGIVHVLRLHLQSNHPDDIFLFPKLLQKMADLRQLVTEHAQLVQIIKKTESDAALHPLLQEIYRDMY
# In short: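 Cells plated at 2,000/well and held overnight at 37 C, 5% CO2, then compound added by pin tool for 6 hr; after PathHunter detection reagent and 60 min at room temperature, chemiluminescence from enzyme complementation was read.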
# [7] = qHTS assay for small molecule activators of the p53 signaling pathway (AID 651743; active = well fitted activation curve with a large enough effect in the signal ratio, not every such curve was filed as active; the % refers to the signal ratio; note: series mostly up to about 92 µM); settings: HCT-116 p53RE-bla, beta-lactamase FRET ratio, 16 h; hits give high values
# In short: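 Here HCT-116 cells with an integrated p53-responsive beta-lactamase gene were incubated with compounds (16 hours, 37 C) after a 5-hour plating period; beta-lactamase activity was detected as fluorescence intensity via B/G FRET substrate.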
# [8] = qHTS assay for small molecule activators of the nuclear factor-kappa B (NF-kB) signaling pathway (AID 651749; active = well fitted activation curve with a large enough effect in the signal ratio; the % refers to the signal ratio; note: series mostly up to about 77 µM); settings: NF-kB-bla ME-180 cells, beta-lactamase FRET ratio, 16 h; hits give high values
# In short: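 Beta-lactamase reporter expression, controlled by NF-kB response elements in ME-180 cells, was quantified fluorometrically via FRET disruption; cells at 2,000/well had been incubated with 23 nL test compound for 16 hr.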
# [9] = qHTS assay for environmental chemicals that activate the Aryl hydrocarbon Receptor (AhR) signaling pathway (AID 651777); settings: 1A2-DRE human hepatoma cells, luciferase, 24 h; hits give high values; note: nearly all actives have a fitted effect of over 15% in size
# In short: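 AhR activation is scored as a rise in luciferase from a stable DRE–CYP1A2 promoter construct in human hepatoma cells. Treatment lasts 24 hr at 37 C; detection uses One-Glo after 30 min at room temperature.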
# [10] = biological target: Tumor susceptibility gene 101 protein (Homo sapiens) (UniProt Q99816); assay: qHTS Assay for Iinhibitors of HIV-1 Budding by Blocking the Interaction of PTAP/TSG101: Hit Validation (AID 651600); note: nearly all actives have a fitted effect of over 70% in size
# Chain of Tumor susceptibility gene 101 protein (Homo sapiens) (Q99816 whole entry, looked up, the tested form may be a part): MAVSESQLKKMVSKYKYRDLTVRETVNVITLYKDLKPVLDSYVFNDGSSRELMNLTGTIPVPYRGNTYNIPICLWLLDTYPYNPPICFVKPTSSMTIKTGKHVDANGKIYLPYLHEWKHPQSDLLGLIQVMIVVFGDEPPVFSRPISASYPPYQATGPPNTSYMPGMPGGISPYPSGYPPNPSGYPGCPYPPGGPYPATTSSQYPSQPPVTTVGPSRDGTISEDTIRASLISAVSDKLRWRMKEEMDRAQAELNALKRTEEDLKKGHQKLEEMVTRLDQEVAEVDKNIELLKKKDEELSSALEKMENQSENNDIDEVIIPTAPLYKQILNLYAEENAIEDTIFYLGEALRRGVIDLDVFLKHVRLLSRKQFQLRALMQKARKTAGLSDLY
# From the text: Stages of the HIV-1 replication cycle, specifically virus assembly and release, provide underexploited targets for the development of novel antiviral inhibitors. The late stages of HIV-1 replication are mediated by the Gag precursor protein, Pr55Gag. Expression of Pr55Gag is both necessary and sufficient for the production of virus-like particles from Gag-expressing cells. The Gag protein hijacks key host proteins involved in endocytic machinery of the host cell to promote endosomal processing and viral budding. The budding process requires a direct interaction between a […] (PTAP) motif in the p6 domain of Gag and the cellular endosomal sorting protein known as Tsg101. In this way, the Gag PTAP motif promotes the host cells to recruit viral particles to the plasma membrane where the new viral particles are released, effectively turning the host cells into viral factories. A fluorescence anisotropy assay has been developed to quantitatively measure the PTAP-Tsg101 interaction which can be used to screen for inhibitors of this interaction. […]
# Two uL of the Tsg101 binding domain in buffer (10 mM HEPES pH 7.5; 0.15 M NaCl, 0.01% Tween 20; 3 mM EDTA;0.1 mM TCEP) was dispensed into Greiner black MB 1536-well plates (final concentration 10 uM). […] Fluorescent polarization was determined using FITC excitation and polarized emission filters on a Perkin Elmer Viewlux. […]
structure (smiles),measurement,setting,value
C[C@H](O)C(=O)C1=Nc2c(nc(N)[nH]c2=O)NC1,Potency,[1],inactive
same,Potency,[2],inactive
same,Potency,[3],inactive
same,Potency,[4],inactive
S=C(S)N1CCCC1,Potency,[5],12.6 µM (active)
same,Potency,[1],23.9 µM (active)
same,Potency,[2],inactive
same,Potency,[3],inactive
same,Potency,[4],inactive
CC(C)(C)c1ccc(/C=C/C(=O)Nc2ccc3c(c2)OCCO3)cc1,Potency,[5],inactive
same,Potency,[1],inactive
same,Potency,[2],inactive
same,Potency,[3],inactive
same,Potency,[4],inactive
C[C@H]1CC2C3CCC4=CC(=O)C=C[C@]4(C)[C@@]3(Cl)[C@@H](O)C[C@]2(C)[C@@]1(O)C(=O)CO (stereo partly specified),Potency,[5],inactive
same,Potency,[1],inactive
same,Potency,[2],inactive
same,Potency,[3],inactive
same,Potency,[4],inactive
CN(C)CCCc1cc(C(=O)Nc2ccc(-c3ccncc3)cc2)ccc1O,Potency,[5],inactive
same,Potency,[1],inactive
same,Potency,[3],inactive
COc1cc([C@@H]2c3cc4c(cc3[C@H](O)C3COC(=O)[C@@H]32)OCO4)cc(OC)c1OC (stereo partly specified),Potency,[2],inactive
same,Potency,[3],inactive
same,Potency,[4],inactive
NC(=O)CNCCC(c1ccccc1)c1ccccc1,Potency,[5],inactive
same,Potency,[1],inactive
same,Potency,[2],inactive
same,Potency,[3],inactive
same,Potency,[4],inactive
Cc1ccccc1/C=C/C1=NCCN1,Potency,[5],inactive
same,Potency,[1],inactive
same,Potency,[2],inactive
same,Potency,[4],inactive
CN1Cc2sccc2C(c2ccc(O)c(O)c2)C1 (stereo unspecified),Potency,[1],inactive
same,Potency,[2],inactive
same,Potency,[3],inactive
same,Potency,[4],0.0164 µM (active)
O[Si](CCCN1CCCCC1)(c1ccc(F)cc1)C1CCCCC1 (stereo unspecified),Potency,[5],inactive
same,Potency,[1],inactive
same,Potency,[2],inactive
same,Potency,[3],inactive
same,Potency,[4],inactive
CCN(c1nc(N)c(C(=O)N=C(N)N)nc1Cl)C(C)C,Potency,[5],inactive
same,Potency,[1],inactive
same,Potency,[2],inactive
same,Potency,[3],inactive
same,Potency,[4],inactive
CC[C@@H]1Cc2cc(O)ccc2C2=C1c1ccc(O)cc1C[C@H]2CC,Potency,[5],0.794 µM (active)
same,Potency,[1],inactive
same,Potency,[2],inactive
same,Potency,[3],inactive
same,max response,[6],-2.38%
CC(C)NC[C@H](O)COc1cccc2ccccc12,Potency,[5],inactive
same,Potency,[2],inactive
same,Potency,[3],inactive
same,Potency,[4],inactive
CC(=O)O[C@H]1Cc2ccccc2N(C(N)=O)c2ccccc21,Potency,[5],inactive
same,Potency,[1],inactive
same,Potency,[2],inactive
same,Potency,[3],inactive
same,Potency,[4],inactive
N#Cc1cc([N+](=O)[O-])c2sc(C(N)=O)[n+]([O-])c2c1,Potency,[1],inactive
same,Potency,[2],inactive
same,Potency,[3],inactive
same,Potency,[4],inactive
CCCCCCN(CCCCCC)C(=O)Cc1c(-c2ccc(F)cc2)[nH]c2ccccc12,Potency,[1],inactive
same,Potency,[2],inactive
same,Potency,[3],inactive
same,Potency,[4],inactive
c1ccc(C(NCc2cccnc2)(c2ccccc2)c2ccccc2)cc1,Potency,[1],inactive
same,Potency,[2],inactive
same,Potency,[3],inactive
same,Potency,[4],inactive
CC1=C(/C=C/C(C)=C/C=C/C(C)=C\C(=O)O)C(C)(C)CCC1,Potency,[5],inactive
same,Potency,[1],inactive
same,Potency,[2],inactive
same,Potency,[3],inactive
same,Potency,[4],inactive
same,activation,[7],-4.89%
same,activation,[8],-1.8%
same,activation,[9],6.61%
same,max response,[6],0.529%
CCCCCCCCCCC(C)(C)C(=O)Nc1c(OC)cc(OC)cc1OC,Potency,[5],inactive
same,Potency,[1],inactive
same,Potency,[2],inactive
same,Potency,[3],inactive
same,Potency,[4],inactive
O=c1oc(Cl)c(Cl)c2ccccc12,Potency,[5],inactive
same,Potency,[1],inactive
same,Potency,[2],inactive
same,Potency,[4],inactive
N=S(=O)(O)Cc1noc2ccccc12,Potency,[5],inactive
same,Potency,[1],inactive
same,Potency,[2],inactive
same,Potency,[3],inactive
same,Potency,[4],inactive
O=C(O)/C=C/c1ccc(O)c(O)c1,Potency,[5],2 µM (active)
same,Potency,[2],inactive
same,Potency,[3],inactive
same,Potency,[4],inactive
Nc1nc2c(cnn2CCc2ccccc2)c2nc(-c3ccco3)nn12,Potency,[5],inactive
same,Potency,[1],inactive
same,Potency,[2],inactive
same,Potency,[4],inactive
Nc1ncnc2c1nc(Br)n2C1OC2COP(=O)(O)O[C@@H]2C1O (stereo partly specified),Potency,[5],inactive
same,Potency,[1],inactive
same,Potency,[2],inactive
same,Potency,[3],inactive
same,Potency,[4],11.6 µM (active)
CC1CCN(CC[C@H]2CCCN2S(=O)(=O)c2cccc(O)c2)CC1,Potency,[5],inactive
same,Potency,[1],inactive
same,Potency,[2],inactive
same,Potency,[3],inactive
same,Potency,[4],inactive
COC(=O)[C@H](NC(=O)c1cc(-c2ccccc2)nc2ccccc12)c1ccccc1,Potency,[5],inactive
same,Potency,[1],inactive
same,Potency,[3],inactive
same,Potency,[4],inactive
CN(C)CCC(c1ccc(Br)cc1)c1ccccn1 (stereo unspecified),Potency,[1],inactive
same,Potency,[2],inactive
same,Potency,[3],inactive
same,Potency,[4],inactive
CN1CCCC1CCOC(C)(c1ccccc1)c1ccc(Cl)cc1 (stereo unspecified),Potency,[5],inactive
same,Potency,[1],inactive
same,Potency,[2],inactive
same,Potency,[3],inactive
same,Potency,[4],inactive
same,outcome,[10],inactive
CN1CCc2cc(Cl)c(O)cc2[C@@H](c2ccccc2)C1,Potency,[1],inactive
same,Potency,[2],inactive
same,Potency,[3],inactive
CC(C)NCC(O)COc1ccc(CC(N)=O)cc1 (stereo unspecified),Potency,[5],inactive
same,Potency,[2],inactive
same,Potency,[3],inactive
Cn1cc(C(F)(F)F)nc1-c1ccc(OCC(O)CNCCOc2ccc(O)c(C(N)=O)c2)cc1 (stereo unspecified),Potency,[1],inactive
same,Potency,[2],inactive
same,Potency,[3],inactive
same,Potency,[4],inactive
C[C@](Cc1ccc(O)c(O)c1)(NN)C(=O)O,Potency,[5],1.58 µM (active)
same,Potency,[2],inactive
same,Potency,[3],inactive
CC[n+]1c(/C=C/C=C2/N(C)c3ccccc3C2(C)C)sc2ccccc21,Potency,[5],11.2 µM (active)
same,Potency,[2],inactive
same,Potency,[3],inactive
same,Potency,[4],inactive
